In PubChem BioAssay (EPA / NIEHS):
Activity calls are given as the source filed them. The calls were made as follows: active = hit-call score of the fitted dose curve at least 0.9, where 1 is the maximum; inactive = score below 0.9.

Test: BSK_SAg_SRB: Viability Assessment in the BioMAP Diversity Plus: SAg Assay (AID 2283096);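 also: hits may be either gain or loss of signal compared with DMSO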
Settings: primary human HUVEC with PBMC
Protocol: BSK_SAg is a cell-based, multiplexed-readout assay that uses umbilical vein endothelium and peripheral blood mononuclear cells, a human vascular primary cell co-culture, with measurements taken at 24 hours after chemical dosing in a 96-well plate.BSK_SAg_SRB is an assay component measured in the BSK_SAg assay. It measures protein content, a form of viability reporter, as detected with absorbance signals by Sulforhodamine staining technology.Data from the assay component BSK_SAg_SRB was analyzed into 1 assay endpoint. This assay endpoint, BSK_SAg_SRB, was analyzed with bidirectional fitting relative to DMSO as the negative control and baseline of activity. Using a type of viability reporter, gain or loss-of-signal activity can be used to understand changes in the signaling. Furthermore, this assay endpoint can be referred to as a primary readout, because this assay has produced multiple assay endpoints where this one serves a signaling function. To generalize the intended target to other relatable targets, this assay endpoint is annotated to the cell morphology intended target family, where the subfamily is cell conformation.
The levels of cell surface (or secreted, indicated by the prefix "s") biomarker endpoints were measured by ELISA. Overt cytotoxicity to cells in confluent adherent cultures (all systems other than the BT system) was assessed by measuring total protein levels using sulforhodamine B (SRB) staining in parallel cultures at the time of biomarker measurements, indicated as SRB endpoints. For proliferation assays for adherent cell types, individual cell types are cultured at sub-confluence and relative cell numbers quantified by SRB staining at time points optimized for each system (48 h: 3C and CASM3C systems; 72 h: BT and HDF3CGF systems; 96 h: SAg system). SRB was performed by staining cells with 0.1% SRB after fixation with 10% TCA and reading wells at 560 nm.Viability and proliferation of PBMC (T cells) was quantified by Alamar Blue reduction for the SAg and BT systems. For PBMC viability (referred to as PBMC Cytotoxicity within the assay endpoint names), cells were plated (75,000/well in a 96-well plate) and then chemical samples added for 1 h before addition of activators, SEB and TSST-1 (20 ng/mL final concentration each). Cells were incubated for 90 h. Then, Alamar Blue (20 uL/well) (Invitrogen, Cat DAL1100) was added for 6 h, and the plates were read with a fluorescence microplate reader at 546/580 nm (excitation/emission). For PBMC proliferation, cells were plated and activated as above but incubated for only 16 h prior to addition of Alamar Blue. Plates were read after 6 h.

Q: Which outcome does the source give for CS(=O)(=O)c1ccc(C2=C(c3ccccc3)C(=O)OC2)cc1 here?
A: The outcome was “inactive”.

Q: For CCCCOC(=O)CCCCCCCC(=O)OCCCC, which outcome is on record?
A: Its outcome is “inactive”.

Q: For CCCCCCCCCCCCCCCC(=O)OC/C=C(C)/C=C/C=C(C)/C=C/C1=C(C)CCCC1(C)C, which outcome is on record?
A: Its outcome is “inactive”.

Q: Which AC50 does the source give for CC(C)(C)CC(C)(C)c1ccc(OCCOCC[N+](C)(C)Cc2ccccc2)cc1 here?
A: Its AC50 is 8.46 µM (active).

Q: Which AC50 does the source give for COc1ccc(CCN2CCC(Nc3nc4ccccc4n3Cc3ccc(F)cc3)CC2)cc1 here?
A: Its AC50 is 5 µM (active).

Q: With Clc1cc(Cl)c(-c2c(Cl)c(Cl)cc(Cl)c2Cl)cc1Cl as the compound, how does the outcome read?
A: Its outcome is “inactive”.

Q: Which outcome does the source give for CC(C=O)Cc1ccc(C(C)(C)C)cc1 (stereo not given) here?
A: The outcome was “inactive”.

Q: With C=C(C)C(=O)OCCOCCOCCOC(=O)C(=C)C as the compound, how does the outcome read?
A: The outcome was “inactive”.

Q: For CCCCN(CCCC)C(=O)N(CCCC)CCCC, which AC50 is on record?
A: The AC50 was 20 µM (active).

Q: With O=C1c2ccccc2C(=O)c2c(O)ccc(O)c21 as the compound, how does the outcome read?
A: Its outcome is “inactive”.

Q: For CC=Cc1ccc(OCC)c(O)c1, which outcome is on record?
A: Its outcome is “inactive”.

Q: For O=CN1CCOCC1, which outcome is on record?
A: The outcome was “inactive”.

Q: With CC(=O)C1(C)CC2=C(CCCC2(C)C)CC1C (stereo not given) as the compound, how does the AC50 read?
A: The AC50 was 26.8 µM (active).

Q: Which outcome does the source give for CC(C)(N=C=O)c1cccc(C(C)(C)N=C=O)c1 here?
A: The outcome was “inactive”.

Q: Which outcome does the source give for COc1cc(Cl)c(OC)cc1N here?
A: The outcome was “inactive”.

Q: Which AC50 does the source give for c1ccc(CCc2ccccc2)cc1 here?
A: Its AC50 is 35.9 µM (active).

Q: Which outcome does the source give for CN(c1nccc(=O)[nH]1)C1CCN(c2nc3ccccc3n2Cc2ccc(F)cc2)CC1 here?
A: Its outcome is “inactive”.

Q: With CC(=O)Nc1ccc(C(=O)CCl)cc1 as the compound, how does the AC50 read?
A: The AC50 was 6.11 µM (active).

Q: With c1ccc(Oc2ccccc2)cc1 as the compound, how does the outcome read?
A: Its outcome is “inactive”.

Q: Which outcome does the source give for IC(I)I here?
A: The outcome was “inactive”.

Q: For CN(C)C(=O)Nc1ccc(Oc2ccc(Cl)cc2)cc1, which outcome is on record?
A: Its outcome is “inactive”.

Q: For C=CC(C)(O)CCC=C(C)C (stereo not given), which outcome is on record?
A: The outcome was “inactive”.

Q: With CC(=O)c1c(C)c([N+](=O)[O-])c(C(C)(C)C)c([N+](=O)[O-])c1C as the compound, how does the outcome read?
A: The outcome was “inactive”.

Q: With CS(=O)(=O)OCCCCOS(C)(=O)=O as the compound, how does the outcome read?
A: The outcome was “inactive”.

Q: Which outcome does the source give for CCCCCCC(CO)CCCC (stereo not given) here?
A: The outcome was “inactive”.

Q: Which outcome does the source give for CCCCCC(C=O)=Cc1ccccc1 here?
A: The outcome was “inactive”.

Q: With c1ccc2cc(Nc3ccc(Nc4ccc5ccccc5c4)cc3)ccc2c1 as the compound, how does the outcome read?
A: The outcome was “inactive”.

Q: Which outcome does the source give for CC1(C)CCC[C@]2(C)[C@H]3CCO[C@]3(C)CC[C@@H]12 here?
A: The outcome was “inactive”.

Q: For CCOC(=O)C(C#N)=C(c1ccccc1)c1ccccc1, which outcome is on record?
A: Its outcome is “inactive”.

Q: With C[C@@H]1CCN(C(=O)[C@H](CCCN=C(N)N)NS(=O)(=O)c2cccc3c2NC[C@H](C)C3)[C@@H](C(=O)O)C1 as the compound, how does the outcome read?
A: Its outcome is “inactive”.

Q: With CC(CN=Cc1ccccc1O)N=Cc1ccccc1O (stereo not given) as the compound, how does the outcome read?
A: The outcome was “inactive”.

Q: Which outcome does the source give for COc1ccc(OC)c(N=Nc2c(O)ccc3ccccc23)c1 here?
A: The outcome was “inactive”.

Q: For CC1(C)C2=CCCC(C)(C)[C@]23CC[C@H]1C3, which outcome is on record?
A: Its outcome is “inactive”.

Q: Which AC50 does the source give for Oc1c(Cl)cc(Cl)c(Cl)c1Cc1c(O)c(Cl)cc(Cl)c1Cl here?
A: Its AC50 is 15.6 µM (active).

Q: Which outcome does the source give for CSCCC=O here?
A: The outcome was “inactive”.

Q: For Cc1cc(CCC(=O)OCCOCCOCCOC(=O)CCc2cc(C)c(O)c(C(C)(C)C)c2)cc(C(C)(C)C)c1O, which AC50 is on record?
A: Its AC50 is 32.2 µM (active).

Q: With C=C(C)C(=O)OCCOCCOCCOCCOC(=O)C(=C)C as the compound, how does the outcome read?
A: The outcome was “inactive”.

Q: With CCN(CC)C(=O)N(CC)CC as the compound, how does the outcome read?
A: The outcome was “inactive”.

Q: Which outcome does the source give for C=C(C)C(=O)OCC(CC)(COC(=O)C(=C)C)COC(=O)C(=C)C here?
A: The outcome was “inactive”.

Q: For C1=CC2C3C=CC(C3)C2C1 (stereo not given), which outcome is on record?
A: Its outcome is “inactive”.
